# Assay outcomes deposited in PubChem by Broad Institute.
# The sample as a whole holds a higher share of hits than the screen did.
# Tgondii IFNg: T. gondii growth inhibition under IFN-gamma; Toxoplasma gondii growth in IFN-gamma-treated host cells; stronger effect = lower value; activity change, negative = inhibition, % (test concentration not listed); hit rate 3.8% among 69,000; AID 1259416; in the data active means activity change below about -70%, passing the limit was not always enough;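 further: host cells are HeLa cells infected with Toxoplasma gondii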
# * hit, by the source's call; i = inactive; ! = not active in a repeat.
SMILES,Tgondii IFNg
Cc1cc(C)n(Cc2nc(-c3ccc(NC(=O)c4ccc(F)cc4Cl)cc3)oc2C)n1,66
COc1cccc(-c2nc(CSc3nc4c(=O)[nH]cnc4n3-c3ccccc3)c(C)o2)c1OC,-54
CCCOC1CCCN(c2cc(CCN)nc(C)n2)C1 (configuration not stated),3
O=C1C2CCCCC2C(=O)N1c1ccc(OS(=O)(=O)c2ccccc2)cc1 (configuration not stated),-26
CSc1ccc(C2c3[nH]c4ccccc4c3CCN2C(=O)c2cccc(F)c2)cc1 (configuration not stated),15
CCN1c2cc(C)ccc2-n2cccc2C12CCN(C(=O)NC(C)C)CC2,-16
COc1ccc(-c2nc(C)c(CCNS(=O)(=O)c3ccc(Cl)cc3)s2)cc1,i
COc1cc(OC)cc(-c2nc(N)c3c(C)c(-c4ccc(OC)c(OC)c4)sc3n2)c1,-65
CN1CCN2CCN(S(=O)(=O)c3ccc4c(c3)OCCN4C)CC2C1 (configuration not stated),48
O=C(Cn1ncc2c(N3CCN(c4ccccn4)CC3)ncnc21)NCc1ccco1,-97*
CC1CCN(c2ncnc3c2cnn3CC(=O)Nc2ccc(F)c(Cl)c2)CC1,-86*
Cc1c(C(=O)NCCCN2CCCCC2)oc2ccc3c(c12)C(O)CC1(CCCCC1)O3 (configuration not stated),-67
CCCCSc1nc2sc3c(c2c(=O)n1-c1ccc(C)cc1)CCC3,-19
CC(=O)Nc1ccc(CNC(=O)CN2CCC[C@H]2CN2CCCC2)cc1,-4
COc1ccc(OC)c(CNC(=O)Cn2ncc3c(N4CCC(C)CC4)ncnc32)c1,261
CN(C)CCN(Cc1cccs1)S(=O)(=O)c1ccc2[nH]c(=O)ccc2c1,361
CCc1ncc(-c2c(-c3ccccc3)ncn2CC(=O)N2CCNCC2)cn1,-4
CC(=O)N1CCc2c([nH]c3ccccc23)C12C(=O)N(C)c1ccccc12 (configuration not stated),492
CN[C@H](C(=O)N[C@H](C(=O)N(C)[C@H](/C=C(\C)C(=O)O)C(C)C)C(C)(C)C)C(C)(C)c1ccccc1,-71*
CNCCC=C1c2ccccc2CCc2ccccc21,-88*!
Cn1cc(CC(=O)NCc2cnn3ccccc23)c2ccccc21,42
Cc1cc(C)n2nc(CC(=O)N[C@H](C)Cn3c(=O)oc4ccccc43)nc2n1,1
C=CCc1c(C)nc2ccc(C(=O)OCC)cc2c1Cl,-102*
Cc1nccn1CC1CCCN(CC(=O)N2CCN(c3ccccc3F)CC2)C1 (configuration not stated),-3
CCC1(CC)CN(C(=O)c2ccc(CC3CCCNC3)cc2)CCO1 (configuration not stated),-25
SMILES,Tgondii IFNg
C=CCNC(=O)C1(Cc2cccc(-c3cncnc3)c2)CCN(C(=O)c2cnccn2)CC1,-93*
C=CC(=O)N1CCC[C@@H](n2nc(-c3ccc(Oc4ccccc4)cc3)c3c(N)ncnc32)C1,-79*
COc1ccccc1N1CCN(C(=O)c2cc3cccnc3n(Cc3ccccc3)c2=O)CC1,28
Cc1cccc(-c2nc(Cn3cnc4onc(-c5ccc(Cl)cc5)c4c3=O)c(C)o2)c1,-41
CN1CCN(Cc2ccccc2Oc2ncc(C(F)(F)F)cc2Cl)CC1,4
CCCSc1ccc2c3c(cccc13)C(=O)N(CCc1ccc(OC)c(OC)c1)C2=O,101
CN(C)C(=O)c1ccc2nnc3ncn(Cc4ccccc4)c3c2c1,-46
c1csc(C2NCCc3ccccc32)c1 (configuration not stated),-20
CSc1cccc(NC(=O)CN2CCC3(CC2)N=C(c2cccc(F)c2)C(=O)N3)c1,2
CC(NC(=O)c1c(O)c2cccnc2n(-c2cccc(F)c2)c1=O)c1ccc(F)cc1 (configuration not stated),50
Cc1ccc(S(=O)(=O)N(C)C[C@@H]2Oc3cc(C#CC4CCCC4)ccc3S(=O)(=O)N([C@@H](C)CO)C[C@H]2C)cc1,-109*
COc1cccc(C(=O)C2CCCN(Cc3cnn(-c4ccc(F)cc4)c3)C2)c1 (configuration not stated),11
O=C(c1ccn[nH]1)N1CCCC2(CC(Oc3cccnc3)CO2)C1 (configuration not stated),-95*
CC(C)C(C)N(Cc1ccco1)C(=O)c1cnn2ccccc12 (configuration not stated),-7
Cc1ncc(-c2ccncc2)c(CN(C)S(=O)(=O)c2ccc3c(c2)sc(=O)n3C)n1,-27
